From PubChem BioAssay come the findings set out here.

A short description of assay [1]: binders of probe aFSTL3 on microarray, primary screen, stem cell growth factor project, biochemical, small-molecule microarray, fluorescence 635/667 (AID 1064).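 Further: measures binding of the biotinylated anti-FSTL3 antibody to printed compounds.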 To be noted: higher = more signal.
The nature of assay [2]: binders from COS7 lysate, DM2A8 probe, primary screen, torsin A project, cell lysate, small-molecule microarray, fluorescence 635/667 (AID 1065). To be noted: higher = more signal, COS7 lysate expressing mutant human TOR1A.
Assay [3] in a line: binders of probe aFGF2 on microarray, primary screen, stem cell growth factor project, biochemical, small-molecule microarray, fluorescence 635/667 (AID 1067).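 Further: measures binding of biotinylated aFGF2 protein to printed compounds on slides; z-score merges feature fluorescence and signal-to-noise across triplicate slides.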 To be noted: higher = more signal.
Assay [4] can be described thus: binders of probe aFGF10 on microarray, primary screen, stem cell growth factor project, biochemical, small-molecule microarray, fluorescence 635/667 (AID 1071).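 Further: score merges 667 nm spot intensity and signal to noise from triplicate slides.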 To be noted: higher = more signal.
In assay [5] the target is Neurogenic locus notch homolog protein 2 (Homo sapiens) (UniProt Q04721). Nature of the assay: Notch2 binders on small-molecule microarrays, primary screen, biochemical, small-molecule microarray, 635 nm fluorescence, stem cell growth factors (AID 1073). To be noted: Notch2 binding, higher = more signal.
In assay [6] the target is Pro-neuregulin-1, membrane-bound isoform (Homo sapiens) (UniProt Q02297). As to the kind of experiment: NRG1 binders on small-molecule microarrays, primary screen, psychiatric disease protein project, biochemical, small-molecule microarray, fluorescence 635/667 (AID 1075).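 Further: score combines 667 nm spot fluorescence with signal to noise.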 To be noted: NRG1 binding, 635 nm fluorescence, higher = more signal.
In assay [7] the test system is Neuregulin-1 EGF-like domain. Nature of the assay: binders of neuregulin-1 EGF-like domain, primary screen, biochemical, small-molecule microarray, 635 nm fluorescence (AID 1081).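 Further: binding of the protein to compounds printed on small-molecule microarray slides.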 To be noted: small-molecule microarray binding, higher = more signal.
The nature of assay [8]: FRG1 promoter luciferase signal modulators, primary screen, FRG1 inhibition for FSHD, cell-based, C2C12 myotubes, firefly/Renilla luciferase, luminescence (AID 1084). To be noted: higher = more signal, called active from +8 up or from −8 down.
Assay [9] can be described thus: binders of probe aFST on microarray, primary screen, stem cell growth factor project, biochemical, small-molecule microarray, fluorescence 635/667 (AID 1086).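 Further: score merges 667 nm fluorescence with signal-to-noise of each printed compound spot.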 To be noted: higher = more signal.
The nature of assay [10]: binders of probe aHhip on microarray, primary screen, stem cell growth factor project, biochemical, small-molecule microarray, fluorescence 635/667 (AID 1087).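 Further: score merges spot fluorescence at 667nm with spot signal to noise ratio.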 To be noted: higher = more signal.
Assay [11] has as its system PRMT1 (protein arginine N-methyltransferase 1). Nature of the assay: PRMT1 binders on small-molecule microarrays, primary screen, biochemical, small-molecule microarray, 635 nm fluorescence (AID 1088).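 Further: binding of Prmt1 protein to compounds spotted on small-molecule microarray slides.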 To be noted: small-molecule microarray binding, higher = more signal.
Assay [12] is described as follows: yeast growth modulation, basal conditions, primary screen, YJM789 clinical isolate, OD600, 24 h (AID 1089).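 Further: growth of clinical yeast isolate S. cerevisiae YJM 789 seeded 1000 cells per well; test concentration not given here.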 To be noted: S. cerevisiae YJM789 growth, higher = more signal, called active from +8 up or from −8 down.
A short description of assay [13]: fission yeast growth modulation, primary screen, strain 972, OD600, 24 h, no modulator (AID 1090).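 Further: basal condition with compound alone and no growth modifier present; test concentration not given here.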 To be noted: S. pombe 972 growth, higher = more signal, called active from +8 up or from −8 down.
The nature of assay [14]: S. cerevisiae growth modulation with rapamycin, primary screen, strain BY4716, OD600, 96 h (AID 1091). Further: test concentration not given here. To be noted: higher = more signal, called active from +8 up or from −8 down.
Assay [15] concerns the target Torsin-1A-interacting protein 2 (Homo sapiens) (UniProt Q8NFQ8). Nature of the assay: LULL1 binders on small-molecule microarray, primary screen, cell lysate, human LULL1 lysate, 635/667 nm fluorescence (AID 1092).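 Further: probe is lysate of COS7 cells overexpressing human LULL1; score merges per-feature 667 nm fluorescence with signal-to-noise.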 To be noted: hLULL1 lysate binding, 635 nm fluorescence, higher = more signal.
Assay [16] is described as follows: E. coli growth modulation, two-sided OD650, primary screen, E. coli filamentation project, strain DRC41, 24 h (AID 1093).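 Further: MC1000 strain lacking acrAB efflux and sulA so SOS filamentation is blocked; test concentration not given here.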 To be noted: OD650, 24 h, higher = more signal, called active from +8 up or from −8 down.
The nature of assay [17]: small-molecule microarray binders of probe aLefty2, primary screen, biochemical, biotinylated probe, 635/667 nm fluorescence (AID 1094).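 Further: score merges spot fluorescence near 667 nm with spot signal-to-noise ratio.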 To be noted: higher = more signal.
The test system of assay [18] is Noggin (protein binding on small-molecule microarray). Nature of the assay: Noggin binders on small-molecule microarray, primary screen, biochemical, 635/667 nm fluorescence (AID 1095).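 Further: score merges 667 nm feature fluorescence with signal to noise over triplicate slides.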 To be noted: 635 nm fluorescence, higher = more signal.
The target in assay [19] is Neurogenic locus notch homolog protein 3 (Homo sapiens) (UniProt Q9UM47). Nature of the assay: NOTCH3 binders on small-molecule microarray, primary screen, biochemical, 635/667 nm fluorescence (AID 1096). To be noted: NOTCH3 binding, 635 nm fluorescence, higher = more signal.
Assay [20] in a line: small-molecule microarray binders of probe aEGFR, primary screen, biochemical, biotinylated probe, 635/667 nm fluorescence (AID 1097).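 Further: probe is a biotinylated anti-EGFR antibody binding compounds printed on slides; score combines fluorescence near 667 nm and signal to noise of each spot.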 To be noted: higher = more signal.

SMILES strings stand for the structures. Activity calls are given as the source filed them.

Neurogenic locus notch homolog protein 2 (Homo sapiens), sequence (Q04721 whole entry, looked up, canonical isoform): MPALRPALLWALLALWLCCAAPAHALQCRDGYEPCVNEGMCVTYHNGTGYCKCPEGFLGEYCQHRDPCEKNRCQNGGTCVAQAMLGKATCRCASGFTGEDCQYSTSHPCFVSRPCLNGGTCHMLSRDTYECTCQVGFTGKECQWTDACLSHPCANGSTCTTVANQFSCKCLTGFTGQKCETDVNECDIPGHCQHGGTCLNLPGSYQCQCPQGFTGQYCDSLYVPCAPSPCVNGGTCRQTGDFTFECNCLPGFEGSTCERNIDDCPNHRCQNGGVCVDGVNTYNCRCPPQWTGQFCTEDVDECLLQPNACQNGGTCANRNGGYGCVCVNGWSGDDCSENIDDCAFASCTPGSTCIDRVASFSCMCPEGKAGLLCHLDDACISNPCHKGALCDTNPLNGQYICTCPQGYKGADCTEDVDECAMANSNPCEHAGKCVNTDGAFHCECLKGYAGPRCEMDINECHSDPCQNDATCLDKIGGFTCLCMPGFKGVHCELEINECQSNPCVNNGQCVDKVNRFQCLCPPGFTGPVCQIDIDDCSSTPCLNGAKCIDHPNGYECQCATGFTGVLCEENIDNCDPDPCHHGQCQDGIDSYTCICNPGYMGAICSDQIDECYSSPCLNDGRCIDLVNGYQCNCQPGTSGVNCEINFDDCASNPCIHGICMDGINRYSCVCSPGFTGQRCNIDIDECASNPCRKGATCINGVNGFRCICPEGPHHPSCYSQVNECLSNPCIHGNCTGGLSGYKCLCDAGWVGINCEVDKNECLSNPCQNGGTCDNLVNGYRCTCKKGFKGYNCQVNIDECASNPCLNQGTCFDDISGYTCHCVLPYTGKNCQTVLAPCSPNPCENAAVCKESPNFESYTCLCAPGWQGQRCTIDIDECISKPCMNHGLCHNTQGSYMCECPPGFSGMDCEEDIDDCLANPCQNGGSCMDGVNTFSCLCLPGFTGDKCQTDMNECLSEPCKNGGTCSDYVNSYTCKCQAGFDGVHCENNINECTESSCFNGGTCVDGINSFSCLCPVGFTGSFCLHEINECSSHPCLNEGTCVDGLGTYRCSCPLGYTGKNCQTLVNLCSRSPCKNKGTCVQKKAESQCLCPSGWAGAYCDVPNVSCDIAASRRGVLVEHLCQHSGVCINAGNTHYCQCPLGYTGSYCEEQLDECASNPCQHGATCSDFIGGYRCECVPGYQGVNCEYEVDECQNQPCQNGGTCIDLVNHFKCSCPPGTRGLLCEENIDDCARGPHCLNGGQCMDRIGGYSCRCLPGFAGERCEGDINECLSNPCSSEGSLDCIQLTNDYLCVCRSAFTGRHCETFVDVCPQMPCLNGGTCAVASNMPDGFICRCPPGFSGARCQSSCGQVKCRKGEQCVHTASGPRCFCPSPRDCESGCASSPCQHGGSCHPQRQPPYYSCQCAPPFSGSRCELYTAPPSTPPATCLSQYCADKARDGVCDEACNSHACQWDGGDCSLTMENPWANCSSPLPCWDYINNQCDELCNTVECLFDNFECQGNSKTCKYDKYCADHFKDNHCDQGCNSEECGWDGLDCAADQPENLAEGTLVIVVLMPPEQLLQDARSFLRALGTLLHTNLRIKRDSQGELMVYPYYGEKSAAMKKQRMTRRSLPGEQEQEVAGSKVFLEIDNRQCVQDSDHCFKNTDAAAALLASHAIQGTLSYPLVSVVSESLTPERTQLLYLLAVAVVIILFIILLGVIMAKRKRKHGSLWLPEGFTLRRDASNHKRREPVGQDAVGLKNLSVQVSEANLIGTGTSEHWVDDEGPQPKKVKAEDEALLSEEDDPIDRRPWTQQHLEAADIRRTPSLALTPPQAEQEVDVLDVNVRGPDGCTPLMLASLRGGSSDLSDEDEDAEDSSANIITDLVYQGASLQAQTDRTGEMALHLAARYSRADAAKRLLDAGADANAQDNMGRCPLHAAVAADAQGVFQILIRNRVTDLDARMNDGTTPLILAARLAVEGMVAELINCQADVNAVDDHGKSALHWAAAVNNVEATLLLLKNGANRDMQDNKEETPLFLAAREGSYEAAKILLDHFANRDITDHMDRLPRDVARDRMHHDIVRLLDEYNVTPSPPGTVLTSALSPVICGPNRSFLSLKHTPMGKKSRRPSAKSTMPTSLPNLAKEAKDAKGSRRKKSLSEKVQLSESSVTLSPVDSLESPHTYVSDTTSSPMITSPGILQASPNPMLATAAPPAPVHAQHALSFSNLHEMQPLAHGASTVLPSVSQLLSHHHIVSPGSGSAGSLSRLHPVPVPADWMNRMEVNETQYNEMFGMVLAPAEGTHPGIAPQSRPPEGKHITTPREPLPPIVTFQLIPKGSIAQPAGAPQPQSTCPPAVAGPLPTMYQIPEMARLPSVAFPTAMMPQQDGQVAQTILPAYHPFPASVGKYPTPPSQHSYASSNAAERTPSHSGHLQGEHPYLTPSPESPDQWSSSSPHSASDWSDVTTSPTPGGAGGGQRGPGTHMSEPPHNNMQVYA
Neurogenic locus notch homolog protein 3 (Homo sapiens), sequence (Q9UM47 whole entry, looked up): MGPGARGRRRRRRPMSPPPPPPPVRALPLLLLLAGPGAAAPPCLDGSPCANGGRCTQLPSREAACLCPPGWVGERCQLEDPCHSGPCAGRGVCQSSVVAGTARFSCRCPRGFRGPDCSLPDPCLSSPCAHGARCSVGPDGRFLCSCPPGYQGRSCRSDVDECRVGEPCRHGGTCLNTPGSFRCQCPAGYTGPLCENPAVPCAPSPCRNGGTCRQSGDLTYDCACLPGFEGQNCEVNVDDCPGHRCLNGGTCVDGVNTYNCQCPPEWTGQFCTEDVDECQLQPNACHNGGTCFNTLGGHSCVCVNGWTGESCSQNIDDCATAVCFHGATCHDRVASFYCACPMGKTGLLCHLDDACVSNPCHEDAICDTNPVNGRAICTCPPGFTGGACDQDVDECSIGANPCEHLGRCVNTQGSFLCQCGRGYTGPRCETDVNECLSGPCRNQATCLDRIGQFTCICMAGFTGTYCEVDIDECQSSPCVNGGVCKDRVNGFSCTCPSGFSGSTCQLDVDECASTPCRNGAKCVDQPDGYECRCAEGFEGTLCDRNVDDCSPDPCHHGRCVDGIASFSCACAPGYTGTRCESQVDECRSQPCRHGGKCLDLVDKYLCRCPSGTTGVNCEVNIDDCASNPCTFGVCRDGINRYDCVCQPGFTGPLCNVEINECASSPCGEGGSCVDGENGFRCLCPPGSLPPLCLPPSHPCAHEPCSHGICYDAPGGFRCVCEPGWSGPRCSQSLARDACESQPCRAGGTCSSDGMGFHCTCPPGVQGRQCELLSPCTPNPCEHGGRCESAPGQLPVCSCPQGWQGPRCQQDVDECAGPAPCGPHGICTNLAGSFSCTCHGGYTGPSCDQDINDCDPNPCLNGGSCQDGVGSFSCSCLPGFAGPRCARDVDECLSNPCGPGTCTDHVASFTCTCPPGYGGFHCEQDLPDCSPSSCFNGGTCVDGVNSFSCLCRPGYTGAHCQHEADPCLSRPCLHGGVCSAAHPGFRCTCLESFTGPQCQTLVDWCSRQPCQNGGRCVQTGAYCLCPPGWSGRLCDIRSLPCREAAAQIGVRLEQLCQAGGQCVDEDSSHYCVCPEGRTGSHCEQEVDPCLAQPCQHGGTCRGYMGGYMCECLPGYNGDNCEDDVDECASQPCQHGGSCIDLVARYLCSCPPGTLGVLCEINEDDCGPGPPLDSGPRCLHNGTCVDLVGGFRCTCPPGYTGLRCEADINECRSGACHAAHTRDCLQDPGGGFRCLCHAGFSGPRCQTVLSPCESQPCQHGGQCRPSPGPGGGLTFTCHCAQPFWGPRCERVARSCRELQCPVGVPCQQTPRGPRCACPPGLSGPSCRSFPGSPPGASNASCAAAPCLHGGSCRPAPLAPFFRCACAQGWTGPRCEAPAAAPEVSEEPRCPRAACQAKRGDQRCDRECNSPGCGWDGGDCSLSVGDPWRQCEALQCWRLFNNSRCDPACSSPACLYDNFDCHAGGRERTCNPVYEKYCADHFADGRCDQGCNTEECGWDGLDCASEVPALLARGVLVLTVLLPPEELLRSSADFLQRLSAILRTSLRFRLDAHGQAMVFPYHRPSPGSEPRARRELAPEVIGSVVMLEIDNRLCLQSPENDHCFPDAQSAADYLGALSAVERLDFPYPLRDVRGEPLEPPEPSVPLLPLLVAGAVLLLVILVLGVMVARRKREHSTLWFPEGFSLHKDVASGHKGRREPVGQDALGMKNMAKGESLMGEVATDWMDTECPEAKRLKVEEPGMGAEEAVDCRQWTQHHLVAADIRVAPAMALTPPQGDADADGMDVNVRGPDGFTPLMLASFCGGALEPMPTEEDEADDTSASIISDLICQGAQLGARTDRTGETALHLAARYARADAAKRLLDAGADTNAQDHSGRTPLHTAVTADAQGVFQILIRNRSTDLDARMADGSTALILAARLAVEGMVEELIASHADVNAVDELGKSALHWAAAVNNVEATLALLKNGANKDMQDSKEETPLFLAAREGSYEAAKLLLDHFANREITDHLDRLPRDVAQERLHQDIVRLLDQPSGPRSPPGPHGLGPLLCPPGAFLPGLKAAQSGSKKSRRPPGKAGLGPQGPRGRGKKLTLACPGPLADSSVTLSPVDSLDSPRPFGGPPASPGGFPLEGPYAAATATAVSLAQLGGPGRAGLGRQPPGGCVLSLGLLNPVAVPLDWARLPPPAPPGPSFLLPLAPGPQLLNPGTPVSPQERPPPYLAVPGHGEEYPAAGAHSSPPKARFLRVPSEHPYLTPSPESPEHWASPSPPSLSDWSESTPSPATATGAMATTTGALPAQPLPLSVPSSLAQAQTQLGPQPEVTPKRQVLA

With `CC(CCN1CCc2nc(-c3ccccc3)c(-c3ccccc3)cc2C1)=NO[C@@H](C)c1cc(-c2c(C)cc(C)cc2C)no1`, the composite z-score in [1] was 0.037; in [2], 0.0468; in assay [3], -0.14; in [4], 0.155; in assay [5], -0.846; in assay [6] it was 0.129. The composite z-score in assay [7] was 0.55; in assay [9] it was 0.0035; in assay [10], -0.13; in [11], 0.535; in assay [15], 0.838; in assay [17] it was -0.186. In addition, the values for the composite z-score in assay [18], in assay [19] and in assay [20] were -0.0011, -1.29 and -0.17, respectively. Further, the z-score in [8] was 0.687 (inactive); in assay [12], -0.295 (inactive); in assay [13], -0.974 (inactive); in [14], -3.2 (inactive); in assay [16], -0.394 (inactive).

Regarding `CCCNC(=O)OC[C@H]1O[C@H](CCON=C2C[C@@H](O)[C@@H](O)[C@@H]3[C@@H]4C(=O)N(CC)C(=O)[C@@H]4CC[C@@H]23)C=C[C@@H]1Oc1ccc(OC)cc1`, the composite z-score in [1] is -0.465; in assay [2], 0.142; in assay [3], -0.0165; in [4], 0.64; in [5] it was 0.705; in assay [6], 0.628. The composite z-score in assay [7] is 0.898; in assay [9], 0.46; in assay [10], -0.0645; in [11], 1.07; in assay [15], 1.04; in [17] it was -0.0932. Besides, the figures for the composite z-score in assay [18], in assay [19] and in assay [20] were 0.64, 1.05 and -0.0605, respectively. In addition, the z-score in assay [8] is 0.36 (inactive); in assay [12], -0.284 (inactive); in assay [13], -0.0922 (inactive); in assay [14], -0.768 (inactive); in assay [16], 0.536 (inactive).

Turning to `COC(=O)[C@H](C)NC(=O)CCC1CC(OC(=O)NCCc2ccc(F)cc2)CC2(CCCC(COC(=O)NCc3ccccc3)O2)O1` (stereo not given in full), the composite z-score in [1] is -0.749; in assay [2], -0.126; in assay [3], 0.0002; in assay [4], 0.677; in [5], 1.06; in assay [6] it was 0.648. Moreover, the composite z-score in assay [7] is 0.964; in assay [9], 0.65; in assay [10], -0.305; in assay [11] it was 1.53; in assay [15], 1.92; in assay [17] it was -0.0898. Besides, the figures for the composite z-score in [18], in assay [19] and in assay [20] were 0.55, 1.1 and -0.0314, respectively. The z-score is 1.61 (inactive) in assay [8]; 0.59 (inactive) in assay [12]; 1.04 (inactive) in [13]; 0.932 (inactive) in assay [14]; -0.755 (inactive) in assay [16].

Regarding `CCOC(=O)NN=C1C[C@@H](O)[C@@H](O)[C@@H]2[C@@H]3C(=O)N(CC)C(=O)[C@@H]3CC[C@H]12`, the composite z-score in assay [1] is -0.431; in [2], 0.36; in [3], -0.1; in [4], 0.389; in assay [5], 0.384; in assay [6] it was -0.313. Also, the composite z-score in assay [7] is 0.539; in [9], 0.007; in assay [10] it was -0.153; in [11] it was -0.0481; in [15] it was 0.458; in assay [17] it was -0.25. Moreover, the composite z-score in assay [18] was 0.583; in assay [19], -0.387; in assay [20] it was -0.034. For the same compound, the z-score is -0.323 (inactive) in assay [8]; 0.213 (inactive) in [12]; 0.324 (inactive) in assay [13]; 0.71 (inactive) in [14]; 0.312 (inactive) in assay [16].

Consider `CCc1cc2c(nc1CC)CCN(CCC(C)=NOCC[C@@H]1C=C[C@H](OC(C)=O)[C@@H](COC(C)=O)O1)C2`, for which the composite z-score in assay [1] is 0.325; in assay [2] it was 1.66; in assay [3] it was -0.103; in [4] it was -0.213; in [5], -0.0544; in assay [6], -0.0974. Also, the composite z-score in assay [7] worked out at 0.545; in [9] it was 0.851; in assay [10], 0.0722; in assay [11], 1.54; in assay [15] it was 0.796; in [17], 0.251. Moreover, the composite z-score in assay [18] was determined as 1.21; in assay [19], 0.546; in assay [20] it was 0.0579. For the same compound, the z-score in [8] is 0.485 (inactive); in assay [12] it was -0.391 (inactive); in assay [13], 0.591 (inactive); in assay [14], 0.521 (inactive); in assay [16] it was 0.956 (inactive).
